Experimental data taken from PubChem BioAssay AID504332 (National Center for Advancing Translational Sciences (NCATS), 2011).
Several values for one entry are separate records, joined by “and”; a condition that tells them apart may be missing. Equal values may be shown once. Hit rate of the full screen: of about 350,000 compounds, about 31,000 (8.9%) were called active. Not shown: some 15% with an inconclusive outcome. Calls follow the shape of the dose curve; as a rule, active = well fitted inhibition curve with a large enough effect; inconclusive = small, poorly fitted or top-dose-only effect; inactive = no such curve, though single readings can be large or run the other way. Shown is part of a subset that was picked to be rich in actives. A call without a number means that no potency is given here. Where a structure was tested more than once in an assay, its records may differ in their call.

Target: Histone-lysine N-methyltransferase EHMT2 (Homo sapiens) (UniProt Q96KQ7)
Sequence (Q96KQ7 913-1193 limits assumed): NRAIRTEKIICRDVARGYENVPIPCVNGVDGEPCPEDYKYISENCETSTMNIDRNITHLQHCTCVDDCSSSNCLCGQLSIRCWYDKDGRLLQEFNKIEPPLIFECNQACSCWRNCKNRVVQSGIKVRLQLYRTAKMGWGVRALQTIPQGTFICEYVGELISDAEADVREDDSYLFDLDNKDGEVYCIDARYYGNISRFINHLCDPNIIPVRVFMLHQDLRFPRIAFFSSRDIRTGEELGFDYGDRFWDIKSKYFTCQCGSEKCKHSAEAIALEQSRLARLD
Experiment: qHTS Assay for Inhibitors of Histone Lysine Methyltransferase G9a; also: nearly all actives have a fitted effect of over 75% in size
Conditions: G9a H3K9 monomethylation, AlphaScreen, 2 h; series mostly up to 102 µM
In short: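 Step 1: enzyme (final 20 nM) with compound, 15 min RT. Step 2: substrate peptide 500 nM and SAM 20 uM, 2 h RT. Step 3: anti-H3K9me1 antibody and AlphaScreen beads, 10 min, then plate read.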
Potency is read from the fitted curve at half-maximal effect.

SMILES | activity, negative = inhibition | Potency
CCCn1c(C(=O)c2ccccc2OC)nc2ccccc21 | inactive | 
COc1cc(C(=S)N2CCOCC2)ccc1O | -4.38% [at 12.7 µM] (inactive) | 20 µM (active)
COCCNC(=O)CN1C2CCC1CC(O)(c1cccnc1)C2 (configuration not stated) | inactive | 
CCC(=NCCc1ccccc1)c1c(O)n(C2CCCCC2)c(=O)[nH]c1=O | inactive | 
CCOC(=O)c1c(N)n(CCN2CCOCC2)c2nc3ccccc3nc12 | inactive | 
CCC(=O)CC(c1ccc([N+](=O)[O-])cc1)c1c(O)c2ccccc2oc1=O (configuration not stated) | inactive | 
CC[C@H]1CN2CCc3cc(OC)c(OC)cc3[C@@H]2C[C@@H]1C[C@H]1NCCc2cc(OC)c(OC)cc21 | inactive | 
COc1ccccc1OC(=O)c1ccc(C)c(S(=O)(=O)N2CCOCC2)c1 | inactive | 
CCOC(=O)C(O)(c1ccc(N=Cc2ccccc2O)c(C)c1)C(F)(F)F (configuration not stated) | inactive | 
CCOC(=O)C1=C(C)OC(N)=C(C(=O)OC)C12C(=O)Nc1ccc(Br)cc12 (configuration not stated) | 8.25% [at 2.33 µM] (inactive) | 
CCOP(=S)(OCC)SCOC(=O)NCC(=O)OC | inactive | 
O=C(Nc1ccc(Cl)cc1C(=O)c1ccccc1)c1cc(Cl)cc(Cl)c1 | inactive | 
C[C@]12CC[C@@H]3c4ccc(O)cc4C[C@@H](CCCCCCCCCS(=O)CCCC(F)(F)C(F)(F)F)C3[C@@H]1CC[C@@H]2O (some centres not stated) | inactive | 
CCOc1ccc(-c2cc(C)[n+](CCN(CC)CC)c(-c3ccc(OCC)cc3)c2)cc1 | inactive | 
O=C(NC(c1ccc(Cl)cc1)P(=O)(Oc1ccccc1)Oc1ccccc1)OCc1ccccc1 (configuration not stated) | inactive | 
O=C(Cc1ccccc1)N1CCN(C2CCCCCC2)CC1 |  | 31.6 µM (active)
CCCCCCCCCCCCn1ccc(=N)cc1 | inactive | 
CCc1cccc2c(C#N)cn(CC(=O)N3CCOCC3)c12 | 15.5% [at 12.7 µM] (inactive) | 

SMILES | activity, negative = inhibition | Potency
NCCc1ccc(S(=O)(=O)F)cc1 | inactive | 
CN(C)[C@@H]1C(=O)C(C(N)=O)=C(O)[C@@]2(O)C(=O)C3=C(O)c4c(O)cccc4[C@@](C)(O)C3CC12 (some centres not stated) |  | 22.4 µM (active)
CCc1nnc(NS(=O)(=O)c2ccc(N=Cc3c(O)n(-c4ccccc4)c(=O)[nH]c3=O)cc2)s1 | inactive | 
CN(C)c1ccc(NC(=O)CN2C3CCCC2CC(NC(=O)c2ccccc2)C3)cc1 (configuration not stated) |  | 50.1 µM (active)
CCCCC(=O)N/N=C/c1c(O)n(CCC2=CCCCC2)c(=O)[nH]c1=O | inactive | 
C/C(CCc1c[nH]c2ccccc12)=N\O | 13.7% [at 12.7 µM] (inactive) | 
O=C(COC(=O)c1ccccc1)Nc1ccccc1Sc1ccccc1 | inactive | 
CCOC(=O)c1c(N)n(Cc2ccccc2)c2nc3ccccc3nc12 | inactive | 
Cn1cc(/C=C/c2nc3ccccc3c(=O)n2-c2ccccc2)c2ccccc21 | -33.2% [at 59 µM] (inactive) | 
COc1ccc(C(=O)C2CCCN(Cc3ccc(C)s3)C2)cc1OC (configuration not stated) | inactive | 
C=CCN1CCC23c4c5ccc(O)c4O[C@H]2C(=O)CC[C@@]3(O)C1C5 (some centres not stated) |  | inactive and 31.6 µM (active)
O=C(Cn1c(=O)n(CC2CS2)c2ccccc21)N1CCCCC1 (configuration not stated) | inactive | 
CNC(=O)N(C)c1nnc(C(C)(C)C)s1 | -1.28% [at 12.7 µM] (inactive) | 
COc1cc(C(c2c(O)c3ccccc3oc2=O)c2c(C)n(C)n(-c3ccccc3)c2=O)ccc1O (configuration not stated) |  | 44.7 µM (active)
c1cncc(CNC2=NCCC2)c1 | inactive | 
ClC(Cl)(Cl)c1ccccc1 | -20.6% [at 0.501 µM] (inactive) | 
CN(C)/C=C(\C=[N+](C)C)c1[nH]ncc1[N+](=O)[O-] | inactive | 
Cn1c(C(=O)N2CCC(C(=O)N3CCC4(CC3)OCCO4)CC2)cc2sccc21 | inactive | 
